Laboratory results from PubChem BioAssay (NCI).
The panel holds about 83,000 compounds, 20% with a hit somewhere; the sample as a whole holds those more often.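 96-well plates, one dose, 48 hours. Percent growth reported; active if below 10.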 A number with no mark means an inactive call. The source made the active and inactive calls.

Legend:
Assay in all cases: NCI-60 one-dose screen, 48 h (100 = growth as untreated, 0 = no growth, -100 = all killed)
Conditions in all cases: 10 µM unless noted
EKVX NSCLC = test system: EKVX NSCLC
SN12C renal = test system: SN12C renal
UO-31 renal = test system: UO-31 renal
TK-10 renal = test system: TK-10 renal
ACHN renal = test system: ACHN renal
A498 renal = test system: A498 renal
MOLT-4 leukemia = test system: MOLT-4 leukemia
SR leukemia = test system: SR leukemia
RPMI-8226 leukemia = test system: RPMI-8226 leukemia
OVCAR-8 ovarian = test system: OVCAR-8 ovarian
OVCAR-5 ovarian = test system: OVCAR-5 ovarian
OVCAR-4 ovarian = test system: OVCAR-4 ovarian
SK-OV-3 ovarian = test system: SK-OV-3 ovarian
IGROV1 ovarian = test system: IGROV1 ovarian
OVCAR-3 ovarian = test system: OVCAR-3 ovarian
HS 578T breast = test system: HS 578T breast
NCI/ADR-RES ovarian = test system: NCI/ADR-RES ovarian
CAKI-1 renal = test system: CAKI-1 renal

Compound	growth (EKVX NSCLC) [%]	growth (SN12C renal) [%]	growth (UO-31 renal) [%]	growth (TK-10 renal) [%]	growth (ACHN renal) [%]	growth (A498 renal)	growth (MOLT-4 leukemia) [%]	growth (SR leukemia) [%]	growth (RPMI-8226 leukemia) [%]	growth (OVCAR-8 ovarian) [%]	growth (OVCAR-5 ovarian) [%]	growth (OVCAR-4 ovarian) [%]	growth (SK-OV-3 ovarian) [%]	growth (IGROV1 ovarian) [%]	growth (OVCAR-3 ovarian)	growth (HS 578T breast)	growth (NCI/ADR-RES ovarian)	growth (CAKI-1 renal) [%]
COc1ccc(C(=O)N2NC(=O)/C(=C/c3ccc(Br)cc3)N=C2c2ccccc2)cc1	95.7	74.1	92.8	107	87.8	83.5%	17.3	57.2	71.7	78.4	91.4	92.7	85.3	92.5	119%	94.9%	83.4%	–
O=C1NN(C(=O)c2ccc(Cl)cc2)C(c2ccccc2)=N/C1=C\c1ccc(F)cc1	90.7	78.1	75.6	109	83.2	73.1%	36.2	80.2	60.3	86.6	88.8	99.1	97.4	87.6	98.7%	95.2%	66.7%	–
COc1ccc(-c2c(N)n[nH]c2-c2cc3c(c(OC)c2OC)OCO3)cc1	92.4	92.5	84	101	96.9	75.7%	96.5	–	57.5	104	85.5	99.1	106	96.4	108%	83.3%	96.8%	94.4
COc1ccc(-c2[nH]nc(N)c2-c2cc(OC)c3c(c2)OCO3)cc1	72.9	52	68.1	84.8	73.8	43.2%	25.7	–	81.3	77.2	70	89.3	76.7	–	64.9%	40.4%	8.74% (active)	53.4
COc1cc(/C(C#N)=C/c2ccc3c(c2OC)OCO3)cc2c1OCO2	45.9	36.6	41.7	54.3	51.6	8.92% (active)	50.6	–	32.3	28.8	42.7	56.3	16.2	37.7	-36% (active)	0.131% (active)	-7.38% (active)	42.9
COc1ccc(S(=O)(=O)n2cc(C(=O)C(=O)Nc3ccncc3)c3ccccc32)cc1F	39.5	73.7	81.8	102	66.7	73.4%	–	–	48.6	69	81.1	73.4	85	–	85.6%	88.1%	67.2%	55.3
O=C(Nc1ccncc1)C(=O)c1cn(S(=O)(=O)c2ccc(Oc3ccccc3)cc2)c2ccccc12	42.3	84.9	62.3	102	86.3	34.7%	–	92.9	76.4	99.3	87.5	88.3	86.4	82.7	112%	92%	92.5%	57
COc1cccc(/C=C/C(=O)Nc2cc(OC)c3c(c2)OCO3)c1	92.4	93.8	101	98.4	102	69.5%	89.5	–	57.1	105	89.1	96.4	104	108	110%	98.8%	93.2%	93.7
Nc1cc2c(cc1C(=O)c1cccc(F)c1)OCCO2	92.5	90.1	68.8	94	105	96.5%	–	–	–	91.1	98.2	105	93.3	89.7	116%	111%	97.9%	88.4
COc1ccc(-c2ccc(C)n2-c2ccc(-c3nc4ccccc4s3)cc2)cc1	78	86.6	86.6	119	90.9	65.7%	81.8	–	70.4	95.8	101	92.9	80.3	92.8	–	97.5%	89.9%	76
